Common to all, as to assay: DAPPL (digital affinity profiling via proximity ligation, sequencing); 10 mM Tris-HCl pH 7.5, 50 mM NaCl, 1 mM DTT, 4% glycerol, room temperature, 30 min; GST-TFs on glutathione beads, 16-mer random dsDNA library, 0.1% formaldehyde crosslink after washing; high values mean tight binding
Assay [1] has as its target T1, FEV (Homo sapiens, UniProt Q99581 1-238).
T1 sequence: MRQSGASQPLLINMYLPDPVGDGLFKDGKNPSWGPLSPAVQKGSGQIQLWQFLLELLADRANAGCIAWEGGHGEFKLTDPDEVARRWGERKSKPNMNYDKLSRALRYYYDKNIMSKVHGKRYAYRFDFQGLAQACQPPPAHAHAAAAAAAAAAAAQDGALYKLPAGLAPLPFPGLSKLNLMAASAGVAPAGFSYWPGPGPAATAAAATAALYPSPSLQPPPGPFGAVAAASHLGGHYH
Conditions: protein: recombinant; tags: N-terminal GST; dsDNA, one strand shown. In a few lines: (§1)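 Binding signal is given per hexamer as its read frequency for a factor divided by its frequency in the tag-only sample. GST-fused human transcription factors were expressed in yeast, captured on glutathione beads, barcoded with DNA and pooled with that sample, then incubated with 200 nmole of a 16-mer random double-stranded DNA library in Tris/NaCl/DTT/glycerol buffer for 30 min at room temperature. The pools were then washed, crosslinked, proximity-ligated, amplified by PCR and sequenced on an Illumina NextSeq500.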

Assay [2] deals with ETV5 (Homo sapiens, UniProt P41161 1-510). Conditions: protein: recombinant; tags: N-terminal GST; dsDNA, one strand shown. In a few lines:
as §1

Assay [3] has as its target HSF1 (Homo sapiens, UniProt Q00613 1-529). The following applies: protein: recombinant; tags: N-terminal GST; chain copies: 3; dsDNA, one strand shown. Put shortly: as §1
The target of assay [4] is T2, SPIC (Homo sapiens, UniProt Q8N5J4 1-248).
T2 sequence: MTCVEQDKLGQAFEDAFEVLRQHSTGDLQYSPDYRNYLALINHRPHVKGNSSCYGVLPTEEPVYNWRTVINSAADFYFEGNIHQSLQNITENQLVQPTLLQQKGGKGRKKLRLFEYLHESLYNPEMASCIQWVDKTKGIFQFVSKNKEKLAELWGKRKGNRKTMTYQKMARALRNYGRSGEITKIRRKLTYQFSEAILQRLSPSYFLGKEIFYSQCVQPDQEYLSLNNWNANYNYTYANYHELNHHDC
Conditions: protein: recombinant; tags: N-terminal GST; dsDNA, one strand shown. Put shortly:
as §1

Assay [5] deals with ELF4 (Homo sapiens, UniProt Q99607 1-663). Conditions: protein: recombinant; tags: N-terminal GST; dsDNA, one strand shown. Put shortly: as §1
Sequence of ELF4 (Q99607 whole entry): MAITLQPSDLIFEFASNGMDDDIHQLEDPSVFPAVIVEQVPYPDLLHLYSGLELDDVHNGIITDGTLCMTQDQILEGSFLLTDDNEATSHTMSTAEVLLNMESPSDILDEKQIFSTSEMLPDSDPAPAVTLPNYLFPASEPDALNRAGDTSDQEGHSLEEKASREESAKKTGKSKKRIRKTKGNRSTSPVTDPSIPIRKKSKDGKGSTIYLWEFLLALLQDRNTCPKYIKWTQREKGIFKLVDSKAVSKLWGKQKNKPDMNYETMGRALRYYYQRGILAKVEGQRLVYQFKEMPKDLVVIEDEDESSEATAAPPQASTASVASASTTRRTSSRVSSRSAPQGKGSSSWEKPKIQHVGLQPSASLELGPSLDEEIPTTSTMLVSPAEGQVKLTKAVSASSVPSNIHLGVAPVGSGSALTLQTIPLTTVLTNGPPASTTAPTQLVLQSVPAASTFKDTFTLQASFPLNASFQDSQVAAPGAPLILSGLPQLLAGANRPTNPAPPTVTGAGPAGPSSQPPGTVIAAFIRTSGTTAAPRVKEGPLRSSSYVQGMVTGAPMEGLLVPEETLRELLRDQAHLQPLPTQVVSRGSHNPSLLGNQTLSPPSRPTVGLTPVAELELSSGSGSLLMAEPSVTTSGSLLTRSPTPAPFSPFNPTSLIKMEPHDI
For assay [6], the target named is T3, ELK4 (Homo sapiens, UniProt P28324-2 1-405).
T3 sequence: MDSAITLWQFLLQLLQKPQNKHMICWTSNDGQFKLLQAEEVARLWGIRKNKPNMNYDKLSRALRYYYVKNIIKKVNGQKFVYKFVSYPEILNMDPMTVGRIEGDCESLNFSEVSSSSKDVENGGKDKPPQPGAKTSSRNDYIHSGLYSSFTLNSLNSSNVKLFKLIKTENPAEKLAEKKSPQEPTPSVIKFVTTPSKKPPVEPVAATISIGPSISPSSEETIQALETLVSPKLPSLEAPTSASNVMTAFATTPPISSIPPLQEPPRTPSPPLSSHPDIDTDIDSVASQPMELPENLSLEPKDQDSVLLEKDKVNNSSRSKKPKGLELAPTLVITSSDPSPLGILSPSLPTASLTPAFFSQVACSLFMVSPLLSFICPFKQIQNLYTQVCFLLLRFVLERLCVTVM
The following applies: protein: recombinant; tags: N-terminal GST; dsDNA, one strand shown. Put shortly: as §1

In assay [7] the target is T4, ETV2 (Homo sapiens, UniProt O00321 1-342).
T4 sequence: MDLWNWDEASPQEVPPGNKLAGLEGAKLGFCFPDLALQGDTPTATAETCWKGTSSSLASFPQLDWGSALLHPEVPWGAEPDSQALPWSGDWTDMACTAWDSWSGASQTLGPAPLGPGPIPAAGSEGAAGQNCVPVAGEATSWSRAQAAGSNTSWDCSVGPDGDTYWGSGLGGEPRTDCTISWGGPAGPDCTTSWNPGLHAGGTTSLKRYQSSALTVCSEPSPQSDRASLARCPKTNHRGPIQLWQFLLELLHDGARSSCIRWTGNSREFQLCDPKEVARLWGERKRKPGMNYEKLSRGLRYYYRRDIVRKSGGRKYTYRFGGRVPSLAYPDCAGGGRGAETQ
The following applies: protein: recombinant; tags: N-terminal GST; dsDNA, one strand shown. In a few lines: as §1

Assay [8] has as its target T5, ELF3 (Homo sapiens, UniProt P78545 1-371).
T5 sequence: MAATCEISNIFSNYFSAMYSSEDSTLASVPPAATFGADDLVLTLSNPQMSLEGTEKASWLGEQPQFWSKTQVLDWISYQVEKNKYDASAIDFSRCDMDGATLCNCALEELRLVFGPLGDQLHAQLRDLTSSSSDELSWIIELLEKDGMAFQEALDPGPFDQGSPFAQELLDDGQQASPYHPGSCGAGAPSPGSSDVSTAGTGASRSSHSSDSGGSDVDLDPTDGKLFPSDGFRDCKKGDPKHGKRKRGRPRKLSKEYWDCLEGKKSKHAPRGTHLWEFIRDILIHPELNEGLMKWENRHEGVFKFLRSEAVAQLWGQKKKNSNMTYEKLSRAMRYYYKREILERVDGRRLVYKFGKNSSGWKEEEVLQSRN
Conditions: protein: recombinant; tags: N-terminal GST; dsDNA, one strand shown. Put shortly: as §1

The target of assay [9] is CRX (Homo sapiens, UniProt O43186 1-299). The following applies: protein: recombinant; tags: N-terminal GST; dsDNA, one strand shown. Put shortly:
as §1

For assay [10], the target named is ETV1 (Homo sapiens, UniProt P50549 1-477). The following applies: protein: recombinant; tags: N-terminal GST; dsDNA, one strand shown. In a few lines:
as §1

In assay [11] the target is T6, ERF (Homo sapiens, UniProt P50548 1-548).
T6 sequence: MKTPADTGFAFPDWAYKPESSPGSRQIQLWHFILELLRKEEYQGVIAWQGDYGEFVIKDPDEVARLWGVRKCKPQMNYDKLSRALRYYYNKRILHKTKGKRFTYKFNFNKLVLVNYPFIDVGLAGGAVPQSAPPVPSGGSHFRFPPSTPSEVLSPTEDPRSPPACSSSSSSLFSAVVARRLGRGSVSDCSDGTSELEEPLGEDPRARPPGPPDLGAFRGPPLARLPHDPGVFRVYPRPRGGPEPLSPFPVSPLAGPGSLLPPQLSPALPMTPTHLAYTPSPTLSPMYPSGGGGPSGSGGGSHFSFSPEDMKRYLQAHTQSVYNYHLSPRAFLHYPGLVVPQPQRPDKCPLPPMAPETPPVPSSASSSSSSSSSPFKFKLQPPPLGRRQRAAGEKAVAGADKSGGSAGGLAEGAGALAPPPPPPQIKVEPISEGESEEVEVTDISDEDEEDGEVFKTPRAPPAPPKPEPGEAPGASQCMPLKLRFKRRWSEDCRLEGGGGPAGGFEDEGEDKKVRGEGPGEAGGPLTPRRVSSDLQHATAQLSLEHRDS
The following applies: protein: recombinant; tags: N-terminal GST; dsDNA, one strand shown. Put shortly:
as §1

Assay [12] addresses T7, ETV3L (Homo sapiens, UniProt Q6ZN32 1-361).
T7 sequence: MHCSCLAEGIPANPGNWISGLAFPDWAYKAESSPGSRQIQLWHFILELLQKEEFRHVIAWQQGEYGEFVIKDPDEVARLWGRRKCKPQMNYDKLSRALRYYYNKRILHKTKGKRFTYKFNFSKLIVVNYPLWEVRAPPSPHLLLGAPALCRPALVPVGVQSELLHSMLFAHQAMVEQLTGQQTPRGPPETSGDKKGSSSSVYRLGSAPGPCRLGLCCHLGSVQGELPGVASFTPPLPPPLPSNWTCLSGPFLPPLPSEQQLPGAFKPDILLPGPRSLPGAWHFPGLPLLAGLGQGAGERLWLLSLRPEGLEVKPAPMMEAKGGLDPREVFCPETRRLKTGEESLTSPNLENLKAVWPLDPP
The following applies: protein: recombinant; tags: N-terminal GST; dsDNA, one strand shown. In a few lines: as §1

Assay [13] deals with T8, ETS2 (Homo sapiens, UniProt P15036 1-469).
T8 sequence: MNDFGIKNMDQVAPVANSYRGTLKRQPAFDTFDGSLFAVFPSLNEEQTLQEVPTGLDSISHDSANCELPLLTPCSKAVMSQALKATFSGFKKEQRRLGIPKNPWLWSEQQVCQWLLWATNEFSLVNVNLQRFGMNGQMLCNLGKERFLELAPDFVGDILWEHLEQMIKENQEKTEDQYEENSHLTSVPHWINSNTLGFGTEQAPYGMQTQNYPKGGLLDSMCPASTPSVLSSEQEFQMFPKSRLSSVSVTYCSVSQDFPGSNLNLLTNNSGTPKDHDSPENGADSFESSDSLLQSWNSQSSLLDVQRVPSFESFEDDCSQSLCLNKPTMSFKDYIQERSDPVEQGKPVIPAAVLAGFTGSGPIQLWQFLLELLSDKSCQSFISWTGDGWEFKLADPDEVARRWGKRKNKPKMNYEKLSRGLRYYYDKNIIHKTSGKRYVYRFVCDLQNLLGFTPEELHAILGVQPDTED
The following applies: protein: recombinant; tags: N-terminal GST; dsDNA, one strand shown. In a few lines:
as §1

The target of assay [14] is T9, SPDEF (Homo sapiens, UniProt O95238 1-335).
T9 sequence: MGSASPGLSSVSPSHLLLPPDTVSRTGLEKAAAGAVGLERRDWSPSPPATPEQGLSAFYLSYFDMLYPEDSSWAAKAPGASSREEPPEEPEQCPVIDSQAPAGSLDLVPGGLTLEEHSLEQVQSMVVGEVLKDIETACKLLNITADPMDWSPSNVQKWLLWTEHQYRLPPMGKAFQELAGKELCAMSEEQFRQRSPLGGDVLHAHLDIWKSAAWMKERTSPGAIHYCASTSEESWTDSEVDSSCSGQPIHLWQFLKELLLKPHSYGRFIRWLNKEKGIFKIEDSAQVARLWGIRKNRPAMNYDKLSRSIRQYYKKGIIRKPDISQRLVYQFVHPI
Conditions: protein: recombinant; tags: N-terminal GST; dsDNA, one strand shown. In a few lines: as §1

The target of assay [15] is T10, ETV7 (Homo sapiens, UniProt Q9Y603 1-341).
T10 sequence: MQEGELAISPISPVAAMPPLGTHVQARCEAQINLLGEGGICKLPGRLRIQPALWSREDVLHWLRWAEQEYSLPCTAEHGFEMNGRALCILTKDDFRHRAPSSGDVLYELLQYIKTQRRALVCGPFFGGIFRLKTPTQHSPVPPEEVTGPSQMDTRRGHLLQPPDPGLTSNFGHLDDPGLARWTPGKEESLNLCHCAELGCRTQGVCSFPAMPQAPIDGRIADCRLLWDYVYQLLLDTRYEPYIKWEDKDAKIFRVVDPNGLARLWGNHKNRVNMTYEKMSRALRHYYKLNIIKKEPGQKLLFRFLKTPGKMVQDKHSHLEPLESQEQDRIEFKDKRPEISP
The following applies: protein: recombinant; tags: N-terminal GST; dsDNA, one strand shown. In a few lines: as §1

Assay [16] concerns the target T11, ELF5 (Homo sapiens, UniProt Q9UKW6-2 1-255).
T11 sequence: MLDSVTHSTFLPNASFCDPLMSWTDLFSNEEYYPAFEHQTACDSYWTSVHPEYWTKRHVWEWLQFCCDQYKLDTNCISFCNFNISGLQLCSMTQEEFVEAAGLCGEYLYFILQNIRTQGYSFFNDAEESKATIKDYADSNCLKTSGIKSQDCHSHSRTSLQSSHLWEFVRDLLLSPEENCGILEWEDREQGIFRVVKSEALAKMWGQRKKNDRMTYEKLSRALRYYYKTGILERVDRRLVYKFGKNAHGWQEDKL
The following applies: protein: recombinant; tags: N-terminal GST; dsDNA, one strand shown. Put shortly:
as §1

The target of assay [17] is T12, ETV3 (Homo sapiens, UniProt P41162-2 1-143).
T12 sequence: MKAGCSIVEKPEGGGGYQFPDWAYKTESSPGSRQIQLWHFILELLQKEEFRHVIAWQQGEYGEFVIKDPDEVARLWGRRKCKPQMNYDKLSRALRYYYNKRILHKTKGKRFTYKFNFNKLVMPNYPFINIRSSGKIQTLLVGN
Conditions: protein: recombinant; tags: N-terminal GST; dsDNA, one strand shown. In a few lines: as §1

In assay [18] the target is ETV6 (Homo sapiens, UniProt P41212 1-452). The following applies: protein: recombinant; tags: N-terminal GST; dsDNA, one strand shown. In a few lines:
as §1

Sequence of HSF1 (Q00613 whole entry): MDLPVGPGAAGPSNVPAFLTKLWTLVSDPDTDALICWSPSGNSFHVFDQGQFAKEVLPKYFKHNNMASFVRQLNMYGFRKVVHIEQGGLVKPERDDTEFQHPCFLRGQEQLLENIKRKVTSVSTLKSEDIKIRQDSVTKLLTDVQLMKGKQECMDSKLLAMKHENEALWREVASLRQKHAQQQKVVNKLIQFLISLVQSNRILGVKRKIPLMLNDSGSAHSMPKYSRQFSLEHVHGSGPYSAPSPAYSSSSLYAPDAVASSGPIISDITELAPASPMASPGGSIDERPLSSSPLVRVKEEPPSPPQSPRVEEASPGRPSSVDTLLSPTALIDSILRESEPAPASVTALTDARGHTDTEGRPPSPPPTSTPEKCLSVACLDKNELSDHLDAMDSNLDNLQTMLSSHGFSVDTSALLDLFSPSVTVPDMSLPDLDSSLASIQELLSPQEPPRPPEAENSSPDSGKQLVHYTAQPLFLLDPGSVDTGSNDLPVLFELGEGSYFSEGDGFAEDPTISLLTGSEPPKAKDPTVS
Sequence of ETV5 (P41161 whole entry): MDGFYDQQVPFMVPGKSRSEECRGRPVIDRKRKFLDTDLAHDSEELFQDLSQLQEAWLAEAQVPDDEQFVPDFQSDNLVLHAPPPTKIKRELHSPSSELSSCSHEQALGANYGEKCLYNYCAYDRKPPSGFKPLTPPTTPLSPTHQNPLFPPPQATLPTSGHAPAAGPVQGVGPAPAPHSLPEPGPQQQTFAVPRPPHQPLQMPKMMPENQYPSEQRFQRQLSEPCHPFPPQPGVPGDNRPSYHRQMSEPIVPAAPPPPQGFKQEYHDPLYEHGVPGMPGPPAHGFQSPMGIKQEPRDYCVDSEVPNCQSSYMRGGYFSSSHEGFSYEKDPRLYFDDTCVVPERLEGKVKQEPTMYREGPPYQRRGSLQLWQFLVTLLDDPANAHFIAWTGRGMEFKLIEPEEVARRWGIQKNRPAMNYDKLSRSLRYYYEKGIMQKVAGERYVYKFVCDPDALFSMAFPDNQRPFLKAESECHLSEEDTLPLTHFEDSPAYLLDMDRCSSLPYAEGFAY
Sequence of ETV6 (P41212 whole entry): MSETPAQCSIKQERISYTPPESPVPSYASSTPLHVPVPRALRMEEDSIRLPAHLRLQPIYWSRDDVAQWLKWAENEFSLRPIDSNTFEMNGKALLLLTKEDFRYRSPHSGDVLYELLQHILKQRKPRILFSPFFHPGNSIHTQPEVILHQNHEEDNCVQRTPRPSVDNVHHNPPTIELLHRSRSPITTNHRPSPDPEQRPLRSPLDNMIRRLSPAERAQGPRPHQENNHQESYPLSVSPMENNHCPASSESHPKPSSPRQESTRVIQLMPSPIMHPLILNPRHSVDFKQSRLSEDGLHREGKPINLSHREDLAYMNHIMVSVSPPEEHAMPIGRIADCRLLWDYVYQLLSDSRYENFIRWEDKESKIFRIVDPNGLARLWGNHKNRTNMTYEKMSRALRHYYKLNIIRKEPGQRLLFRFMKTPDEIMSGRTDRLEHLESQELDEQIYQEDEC
Sequence of CRX (O43186 whole entry): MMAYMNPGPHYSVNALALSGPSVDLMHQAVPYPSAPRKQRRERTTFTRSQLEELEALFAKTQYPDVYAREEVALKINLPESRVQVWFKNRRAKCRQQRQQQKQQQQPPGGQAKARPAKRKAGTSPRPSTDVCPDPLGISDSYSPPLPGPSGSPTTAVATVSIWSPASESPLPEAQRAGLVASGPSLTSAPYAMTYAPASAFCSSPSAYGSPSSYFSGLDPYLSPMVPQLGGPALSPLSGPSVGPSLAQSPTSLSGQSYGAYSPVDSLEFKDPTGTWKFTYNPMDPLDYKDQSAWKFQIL
Sequence of ETV1 (P50549 whole entry): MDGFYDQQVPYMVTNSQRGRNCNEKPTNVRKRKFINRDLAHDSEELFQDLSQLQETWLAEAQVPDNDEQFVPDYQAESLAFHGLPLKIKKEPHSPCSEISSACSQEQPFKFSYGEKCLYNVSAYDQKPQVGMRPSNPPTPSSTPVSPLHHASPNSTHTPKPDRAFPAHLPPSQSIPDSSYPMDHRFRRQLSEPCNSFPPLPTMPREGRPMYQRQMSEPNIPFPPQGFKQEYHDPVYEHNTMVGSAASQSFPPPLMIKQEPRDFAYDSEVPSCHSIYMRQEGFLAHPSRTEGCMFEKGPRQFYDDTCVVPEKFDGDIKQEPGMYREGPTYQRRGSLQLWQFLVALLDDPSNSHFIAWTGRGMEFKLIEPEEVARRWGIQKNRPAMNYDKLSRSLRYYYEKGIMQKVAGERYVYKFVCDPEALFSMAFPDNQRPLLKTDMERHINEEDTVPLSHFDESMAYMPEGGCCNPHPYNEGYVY

Consider TTCCTA, for which the binding signal in assay [1] is 1.62 fold enrichment (6-mer frequency, TF over GST control); in [2], 1.79 fold enrichment (6-mer frequency, TF over GST control); in assay [3] it was 1.59 fold enrichment (6-mer frequency, TF over GST control); in [4], 1.67 fold enrichment (6-mer frequency, TF over GST control); in assay [5] it was 1.57 fold enrichment (6-mer frequency, TF over GST control); in assay [6] it was 1.52 fold enrichment (6-mer frequency, TF over GST control). For the same sequence, the binding signal in assay [7] is 1.77 fold enrichment (6-mer frequency, TF over GST control); in assay [8] it was 1.84 fold enrichment (6-mer frequency, TF over GST control); in assay [9] it was 1.47 fold enrichment (6-mer frequency, TF over GST control); in [10], 1.72 fold enrichment (6-mer frequency, TF over GST control); in assay [11], 1.54 fold enrichment (6-mer frequency, TF over GST control); in assay [12], 1.57 fold enrichment (6-mer frequency, TF over GST control). The binding signal is 1.8 fold enrichment (6-mer frequency, TF over GST control) in assay [13]; 1.6 fold enrichment (6-mer frequency, TF over GST control) in [14]; 1.64 fold enrichment (6-mer frequency, TF over GST control) in [15]; 2.04 fold enrichment (6-mer frequency, TF over GST control) in [16]; 1.89 fold enrichment (6-mer frequency, TF over GST control) in [17]; 1.99 fold enrichment (6-mer frequency, TF over GST control) in assay [18].

These data come from publication PMC7862700, “An all-to-all approach to the identification of sequence-specific readers for epigenetic DNA modifications on cytosine”.
